The list is not random: actives were taken first. Their share in the collection is about 19%.
DT40 TDP1 no CPT – qHTS for Inhibitors of human tyrosyl-DNA phosphodiesterase 1 (TDP1): qHTS in cells in absence of CPT; AID 686978, 2013; Potency, µM (top dose mostly 46.2 µM), for the others: at the top dose activity change, negative = growth inhibition, hits mostly inhibitors; 15% of 420,000 active; DT40 Tdp1-/- hTDP1 cells, no CPT, ATP luminescence, 48 h; also: potency is read from the fitted curve at half-maximal effect; nearly all actives have a fitted effect of over 55% in size
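Camptothecin absent (DMSO only). Human TDP1-complemented DT40 knockout cells, 400 cells/well, 37 °C for minimum 48 hr; ATP measured via CellTiter-Glo, 30 min dark incubation, luminescence.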
TDP1 cell CPT – DT40-hTDP1 cell growth loss with CPT; 12% of 420,000 active; Potency, µM (doses to about 46.2 µM), without a hit: top-dose activity change, negative = growth inhibition, actives largely listed as inhibitors; chicken DT40 Tdp1-/-;hTDP1 cells + 20 nM CPT, ATP luminescence, 48 h; also: potency is read from the fitted curve at half-maximal effect; nearly all actives have a fitted effect of over 55% in size
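Cell growth measured by CellTiter-Glo luminescence after a minimum 48 h, 37 C compound exposure with 20 nM CPT in Tdp1-knockout DT40 cells stably expressing hTDP1, seeded 400/well; qHTS titration format.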
HT1080-NT tox – kills 2HG-producing HT-1080-NT fibrosarcoma cells; HT-1080-NT fibrosarcoma viability, CellTiter-Glo ATP luminescence, 48 h; Potency, µM (series often up to 46.1 µM), for the others: at the top dose activity, negative = less viability, usual class: cytotoxic; 1.6% of 360,000 active;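 also: NT is the 2HG producing partner of a matched IDH1 knockdown line; potency is read from the fitted curve at half-maximal effect; 0% = DMSO-treated cells and -100% = media-only wells without cells; nearly all actives have a fitted effect of over 55% in size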
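Viability by CellTiter-Glo luminescence after 48 h compound exposure at 37C of HT-1080-NT cells (750/well, RPMI, 5% FBS). % activity scaled between DMSO wells and medium-only wells, then curve-fitted and categorized by curve class.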
HT1080 IDH1KD tx – toxicity to HT-1080 IDH1 knockdown cells (counter line). HT-1080 IDH1 knockdown viability, ATP luminescence, 48 h. Potency, µM (titrated, usually from 46.1 µM), inactives show at the highest dose activity, negative = toxicity, hits mostly cytotoxic. 2% of 360,000 active. AID 686971;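 also: potency is read from the fitted curve at half-maximal effect; 0% = DMSO wells and -100% = cell-free medium wells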
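Luminescent ATP read-out (CellTiter-Glo, 10 min at room temperature) after 48 h compound exposure at 37 °C gave viability of IDH1-knockdown HT-1080 cells. Activity was normalised to DMSO and cell-free wells, then fitted as concentration-response curves.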
IL-1B inflam inh – blocks inflammasome-driven IL-1 beta release | THP-1 LPS/ATP IL-1B secretion, AlphaLISA, 16 h; stronger effect = lower value | activity change, % at 57.5 µM | 4.7% of 360,000 active | AID 743279; in the data active = activity change below about -50%; inconclusive = mostly about -30% to -49%
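Secreted IL-1B measured by AlphaLISA bead assay after 16 h compound exposure of THP-1 cells; compounds (final up to 57.5 uM) added 1 h before LPS (250 ng/mL) and ATP (1.25 mM) stimulation; lower signal means less secretion.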
Starred values were filed as active, the others as inactive; ? = inconclusive; / = no result given; ! = not active in a repeat; [ ] = another dose, or the depositor's remark. Unless noted, calls follow the shape of the dose curve; as a rule, active = well fitted curve in the direction sought with a large enough effect; inconclusive = small, poorly fitted or top-dose-only effect, or another doubt; inactive = no such curve, though single readings can be large; an effect the other way counts as inactive or inconclusive. Unless noted, % is scaled to controls: 0 for no effect and ±100 for the full control effect.

SMILES | DT40 TDP1 no CPT | TDP1 cell CPT | HT1080-NT tox | HT1080 IDH1KD tx | IL-1B inflam inh
O=[N+]([O-])/N=C1\NCCN1Cc1ccc(Cl)nc1 | 6.7µM* | 8.4µM*! | / | / | /
CC1CCCCN1CC(O)c1c[nH]c2ccccc12 (stereo not drawn) | 0% | 10% | 8% | 5% | -8
CC(C)(O)/C=C/C(=O)C(C)(O)C1C(O)CC2(C)C3CC=C4C(C=C(O)C(=O)C4(C)C)C3(C)C(=O)CC12C (stereo not drawn) | 0.016µM* | 0.037µM* | 0.65µM* | 0.15µM* | -103*
CC(=O)N1CCN(c2ccc(OC[C@@H]3CO[C@@](Cn4ccnc4)(c4ccc(Cl)cc4Cl)O3)cc2)CC1 | 16µM* | 16µM* | / | / | /
COP(N)(=O)SC (stereo not drawn) | -3% | 0% | / | / | /
CC1=Nc2ccccc2/C1=C/c1c(O)[nH]c(=O)[nH]c1=O | 7% | -19% | -11% | -16% | 0
CN1CCN(c2ccc(/C=C3\C(=O)NC(=S)N(c4cccc(Br)c4)C3=O)o2)CC1 | 16µM* | 16µM* | ? | ? | -13
Cc1cc2c(cc(C(=O)N3CCC(C(=O)NC4CCCC4)CC3)n2Cc2c(F)cccc2Cl)o1 | 23µM* | 18µM* | 1% | 3% | 18
CCOc1ccc(OC(=O)c2ccc3c(=O)n4c(nc3c2)CCC4)cc1 | ? | ? | -3% | -10% | -2
c1ccc2nc3ccccc3cc2c1 | 13µM* | 10µM* | / | / | /
CN1OC[C@@H]2COc3ccc4ccccc4c3[C@@H]21 | 10% | 25% | 1% | 6% | 26
COC(=O)C1=C(c2ccc(F)cc2F)C[C@@H]2CC[C@H]1N2C(=O)NCCOc1ccccc1Cl | ? | ? | -1% | 10% | -19
CC1CN=C(NCc2ccccc2)S1 (stereo not drawn) | -1% | 3% | 8% | 2% | -24
Oc1cccc2cccnc12 | 2.6µM* | 3.3µM* | / | / | /
CCN1CCCC(OC(=O)C(c2ccccc2)c2ccccc2)C1 (stereo not drawn) | ? | ? | 7% | 15% | -14
CN(C)P(=O)(N(C)C)N1CC1 | -4% | -16% | 7% | 10% | -6
O=C1C(Br)C2CCC1C2C(=O)O (stereo not drawn) | 0% | -2% | 2% | -4% | 3
CCCCC[C@H]1CCCCC[C@H](O)C[C@H](O)[C@@H](O)/C=C/C(=O)O1 | 21µM* | 23µM* | -2% | -7% | 0
C/C(=N\N1CCCCCC1)c1c(O)n(-c2ccc(Cl)cc2)c(=O)[nH]c1=O | 21µM* | ? | ? | 16% | 15
Cc1nc2cc(C(F)(F)F)ccc2n1C1CCN(Cc2nnnn2Cc2ccc3c(c2)OCO3)CC1 | 16µM* | 29µM* | 23µM* | 29µM* | -71*
CCN(CC)C(=O)c1ccc(NC(=O)CCn2nc(-c3ccc(Cl)cc3)c3ccccc3c2=O)cc1 | 18µM* | ? | / | / | /
O=C(/C=C/c1ccccc1)N1Cc2ccccc2-n2nncc2C1 | ? | -19% | 0% | -3% | 23
CC1(C)CC(=O)c2cc(OCC(=O)N3CCN(Cc4ccccc4)CC3)ccc2O1 | -3% | 7% | 3% | 1% | 0
CCOc1ccc(N2C(=O)/C(=C/c3ccc(C)o3)C(=O)NC2=S)cc1 | 26µM* | ? | -4% | -4% | -6
CCCC1COC(Cn2cncn2)(c2ccc(Cl)cc2Cl)O1 (stereo not drawn) | ? | ? | -4% | -15% | -14
SMILES | DT40 TDP1 no CPT | TDP1 cell CPT | HT1080-NT tox | HT1080 IDH1KD tx | IL-1B inflam inh
BrCC(Br)C1CCC(Br)C(Br)C1 (stereo not drawn) | -21% | ? | 15% | 7% | 39
COC(=O)C1=C(c2ccc(-c3ccccc3)c(F)c2)C[C@@H]2CC[C@H]1N2C(=O)N1CCC(O)CC1 | 9.2µM* | 15µM* | -10% | -12% | ?
C/C(=N\N1CCCCCC1)c1c(O)n(-c2ccccc2C)c(=O)[nH]c1=O | 0.13µM* | -66% | 1% | 2% | 4
CC(=O)Oc1ccc(Cl)c2cccnc12 | 8.2µM* | 3.7µM* | / | / | /
COc1ccc(C(=O)Nc2ccc(-c3nc4ccccc4s3)cc2C)cc1Cl | -29% | ? | / | / | /
CCOc1cc(/C=N/NC(=O)c2cccs2)ccc1OC(=O)N1CCOCC1 | 16µM* | ? | -28% | -26% | 7
Cc1cc([P+](=O)O)c(C)n1-c1ccc(Br)cc1 | 0% | -11% | 2% | 13% | 47
BrCC(Br)(Br)Br | ? | 9.2µM* | -2% | 11% | 15
CCOC(=O)c1c(C=O)c2ccccc2n1Cc1ccccc1 | 3% | -2% | 0% | 2% | 45
O=C(c1ccc(F)cc1)N1CCC(c2nc(-c3ccc(S(=O)(=O)N4CCCC4)cc3)no2)CC1 | 12µM* | 21µM* | / | / | /
[Cl][In]([Cl])[Cl] | -9%[92.5 µM] | ? | / | / | /
S=C(SSC(=S)N1CCCCC1)N1CCCCC1 | 0.94µM* | 0.75µM* | / | / | /
CC(Nc1cc(C)cc(C)c1)=[N+](C)CCNS(=O)(=O)c1ccc(Cl)cc1 | -19% | 13µM* | -1% | -12% | -79*
